This is a sample that favours compounds with a hit; in the whole collection about 4.2% have one here.
TRPV1 ag – activates the human vanilloid receptor TRPV1; Q8NER1; TRPV1-expressing cells, Fluo-8 calcium influx, agonist mode; activation, % at 8.33 µM; 320,000 compounds, 0.19% hits; AID 540275; in the data active means activation above about 80%; inconclusive means between about 30% and that limit; further: 0% is about no effect
Target sequence (Q8NER1 whole entry, looked up): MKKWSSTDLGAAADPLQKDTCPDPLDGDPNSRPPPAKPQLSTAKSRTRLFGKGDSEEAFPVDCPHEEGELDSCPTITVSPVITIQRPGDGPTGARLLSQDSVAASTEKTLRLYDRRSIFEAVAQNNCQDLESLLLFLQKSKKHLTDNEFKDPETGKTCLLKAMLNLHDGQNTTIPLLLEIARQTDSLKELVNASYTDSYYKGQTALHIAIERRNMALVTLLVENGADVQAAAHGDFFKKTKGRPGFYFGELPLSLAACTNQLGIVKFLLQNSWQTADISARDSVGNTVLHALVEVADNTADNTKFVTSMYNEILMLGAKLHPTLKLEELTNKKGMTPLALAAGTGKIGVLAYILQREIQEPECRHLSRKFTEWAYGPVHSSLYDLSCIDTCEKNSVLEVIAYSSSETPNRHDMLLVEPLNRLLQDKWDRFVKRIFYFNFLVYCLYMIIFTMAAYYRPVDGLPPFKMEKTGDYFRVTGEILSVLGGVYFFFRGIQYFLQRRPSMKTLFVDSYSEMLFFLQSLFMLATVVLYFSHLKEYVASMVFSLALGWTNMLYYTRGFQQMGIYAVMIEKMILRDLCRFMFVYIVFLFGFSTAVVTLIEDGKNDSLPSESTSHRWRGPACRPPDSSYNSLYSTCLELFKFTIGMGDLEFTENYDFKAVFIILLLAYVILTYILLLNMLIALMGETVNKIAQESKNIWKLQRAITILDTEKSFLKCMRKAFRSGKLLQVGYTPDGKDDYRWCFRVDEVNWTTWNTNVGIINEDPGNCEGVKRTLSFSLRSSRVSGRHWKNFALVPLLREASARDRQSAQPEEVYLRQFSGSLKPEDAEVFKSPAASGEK
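Fluo-8 calcium influx in TRPV1-expressing cells, kinetic read (ex 480/em 520 nm). Compound added and read 3 min for agonist activity, followed by capsaicin at EC20 final and 2 min further read for enhancement.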
D1 potentiator – enhances dopamine response at the human D1 receptor. P21728. HEK293 TREx D1 cells, calcium flux, dopamine EC20 potentiation. potentiation, % at 10 µM. 360,000 compounds, 0.036% hits. AID 504651; in the data active means potentiation above about 30%; further: 0% is about no effect
D1 ag – activates the human D1 dopamine receptor. HEK293 T-REx D1 cells, calcium flux, agonist mode. activation, % at 2 µM. 360,000 compounds, 1% hits. AID 504660; in the data active means activation above about 30%; further: 0% is about no effect
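Tetracycline-induced HEK293 TREx D1 cells, force-coupled to calcium signalling, were dye-loaded with a no-wash calcium kit. Compound was pin-added after a 10 s baseline. Fluorescence was read kinetically at 1 cycle/s for 180 s, with calcium rises flagged as agonism.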
D1 antagonist – blocks dopamine activation of the human D1 receptor | P21728 | HEK293 TREx D1 cells, calcium flux, dopamine EC80; hits give low values | 360,000 compounds, 3.2% hits | AID 504652 | activity change, negative = inhibition, % at 10 µM; in the data active means activity change below about -30%; further: on the % scale 0 is the no-effect control and ±100 the full control effect
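Compound effects on dopamine-evoked calcium signalling were measured in tetracycline-induced HEK293 Trex D1 cells. Dopamine at EC80 followed a 180 s compound pre-read, and fluorescence was tracked kinetically for 180 s more.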
TRPV1 potentiator – potentiators of human vanilloid receptor 1 (TRPV1); Q8NER1; TRPV1-expressing cells, Fluo-8 calcium influx, capsaicin EC20 potentiation; potentiation, % at 8.33 µM; 320,000 compounds, 0.02% hits; AID 540277; in the data active means potentiation above about 80%; inconclusive means between about 30% and that limit; further: 0% is about no effect
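Fluo-8 calcium influx in TRPV1-expressing cells, kinetic read (ex 480/em 520 nm). Compound added and read 3 min for agonist activity, followed by capsaicin at EC20 final and 2 min further read for enhancement.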
* marks the source's active call; other numbers are inactive results; ? = inconclusive; . = no result given.

SMILES	TRPV1 ag	D1 potentiator	D1 ag	D1 antagonist	TRPV1 potentiator
Cc1ccccc1Cn1c2ccccc2c2cnn(CC(=O)NCCCc3ccccc3)c(=O)c21	.	-1	7	18	.
COc1cc(/C=C/C(=O)OCC(=O)Nc2ccc(S(N)(=O)=O)cc2)ccc1O	1	-2	1	5	9
Cc1sc(NC(=O)CSc2nnnn2C2CCCCC2)c(C#N)c1C	4	-2	4	-34*	1
COc1ccc(Br)cc1CN1C(=O)NC2(CCCCCC2)C1=O	7	.	31*	-33*	-14
COC(=O)C1=C(C)N(Cc2ccccc2)C(=NCC(C)C)N[C@H]1c1ccc(Br)cc1	?	-5	1	3	-5
COc1ccc(OC)c2sc(N(Cc3cccnc3)C(=O)c3ccco3)nc12	.	4	-2	.	.
O=c1[nH]cnc2c1c(-c1ccccc1)cn2-c1ccc(Br)cc1	-5	-16	0	-45*	6
CCN1CCN(c2ccc(S(=O)(=O)N3CCCCC3)cc2NC(=O)COc2cc(C)ccc2Cl)CC1	17	2	11	8	-5
O=C(O)c1cc(-n2c(/C=C\c3ccc(F)cc3)nc3ccccc3c2=O)ccc1Cl	.	1	-3	-32*	.
CC(C)(C)OC(=O)N[C@@H](Cc1ccccc1)c1nnc(S(=O)(=O)Cc2ccccc2)o1	27	-12	5	-48*	-17
COc1ccc(-n2ncc(C(=O)NCCCN3CCCCC3)c2C2CCN(C(=O)OC(C)(C)C)CC2)cc1	.	-3	1	-18	.
CC1CCN(C(=O)Cn2ncc3c4ccccc4n(Cc4ccc(Cl)cc4)c3c2=O)CC1	.	-1	17	3	.
Cc1cc(=O)oc2cc(OCc3ccc(C(=O)N4CCN(c5ccccc5)CC4)cc3)ccc12	-11	-4	1	-37*	-1
Cc1cc(C)cc(OCC(=O)N2N=C(c3cccnc3)CC2(O)C(F)(F)F)c1 (stereo unspecified)	6	-1	6	0	0
Brc1ccc(CNCCCSc2nnnn2-c2ccccc2)cc1	.	1	95*	-4	.
O=C(Nc1ccc(-c2nc3ccccc3[nH]2)cc1)c1ccc(N2C(=O)CCC2=O)cc1	-4	-3	0	-50*	17
CC1=C(C(=O)Nc2cc(C)cc(C)c2)C2(CCCCC2)OC1=O	.	-3	3	0	.
Cc1ccc(C(C)C)c(OCCNCc2ccccc2)c1	?	6	53*	14	3
Cc1ccc(N/C(N)=N/c2nc(C)cc(N3CCCCC3)n2)c(C)c1	0	-8	16	-99*	-2
CCn1nc(-c2ccccc2)c(-c2ccccc2)c(C(=O)Nc2ccc(NC(C)=O)cc2)c1=O	.	-1	-1	-2	.
CC(C)(CNC(=O)Cc1ccc(Br)cc1)N1CCOCC1	-2	-8	1	-37*	7
COc1ccc(C(CNC(=O)c2ccc(-n3cnnn3)cc2)N2CCOCC2)cc1 (stereo unspecified)	-1	-8	1	-47*	-2
COc1ccc(NC(=O)c2cccc(N3C(=O)C4CC=C(C)CC4C3=O)c2)c(OC)c1 (stereo unspecified)	2	-9	1	-51*	-5
COc1ccc(C(=O)N/N=C/c2sc(N3CCOCC3)nc2-c2ccccc2)cc1OC	-2	-2	-1	-23	5
Cc1sc2ncnc(Nc3ccc(O)cc3)c2c1C	.	0	1	6	.
SMILES	TRPV1 ag	D1 potentiator	D1 ag	D1 antagonist	TRPV1 potentiator
COc1ccccc1Nc1nc(N)nc(CN2CCN(Cc3ccccc3)CC2)n1	-1	-5	0	-37*	19
COc1ccc(S(=O)(=O)NNC(=O)c2ccccc2-n2cccc2)cc1	-1	-5	1	-61*	3
Cn1c(=O)oc2cc(S(=O)(=O)N3CCCC(C(=O)NCCc4ccccc4)C3)ccc21 (stereo unspecified)	.	-3	0	-4	.
CCCCN(CC)CCCNC(=O)Cn1ncc2c3ccccc3n(Cc3ccccc3F)c2c1=O	.	-2	8	2	.
CC(=O)N1N=C(c2ccc(C)cc2)CC1c1ccco1 (stereo unspecified)	4	-1	-3	.	-1
O=C(N/N=C\c1c(O)ccc2ccccc12)c1ccc(Cn2cccn2)o1	?	-3	29	-30*	-14
COC(=O)C(NC(=O)C(C)NC(=O)OCc1ccccc1)C(C)C (stereo unspecified)	-2	-3	1	14	19

Assay outcomes from PubChem BioAssay.
